Out of some 300,000 compounds screened, about 660 (0.22%) were called active.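 Rule for the calls: active = mean replicate score, as percent of positive control, at or above 50; inconclusive = mean below 50 but at least one replicate at or above 50; inactive = mean and every replicate below 50.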 Only a selection was taken, and actives are over-represented in it overall.
test: inhibitors of platelet dense granule secretion, primary screen, cell-based, MLPCN, human platelets (AID 1663); conditions: human platelet-rich plasma, SFLLRN dense granule ATP release, luminescence; active compounds read high;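 compounds screened at 7.5 µM in platelet-rich plasma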

inhibition, active:
Cc1cccc(N2CC(C)Cn3c2nc2c3c(=O)n(CC(=O)OCc3ccccc3)c(=O)n2C)c1 (stereo not given) 55.7%
CN(CCO)c1ccc(/C=N/Nc2nncc3ccccc23)cc1 76.1%
Cc1nonc1C(=O)N/N=C/c1ccc(O)cc1 103%
O=C(Nc1ccn(Cc2ccc(F)cc2)n1)c1ccncc1 50.5%
COc1ccc(C2CC(=O)Nc3sc(=N)c4c(N)c(C#N)c(N)nc4c32)cc1OC (stereo not given) 92.7%
Cc1onc(C(=O)Nc2ccc3c(c2)OCO3)c1[N+](=O)[O-] 75.7%
Cc1cnc(NC(=O)c2ccccn2)s1 52.7%
C=CCn1c(C)cc(C2=NNC(=NCC)SC2)c1C 50.4%
COc1cc2c(cc1OC)/C(=C/C(=O)c1ccc(NC(C)=O)cc1)NCC2 55.3%
COc1cccc(C(=O)c2cc3ccc(O)cc3oc2=O)c1 69.5%

inhibition, inactive:
COC(C[C@@H](O)[C@H](C)[C@H](O)COCc1ccccc1)OC -0.14%
CC(C(=O)NC1CCCCC1)N1C(=O)c2cccc3cccc1c23 (stereo not given) 7.75%
Cc1ccc(C)c(OCCC(=O)OCC(=O)N2CCN(c3ccccc3)CC2)c1 -18.4%
NS(=O)(=O)c1ccc2nc(NC(=O)C3=COCCO3)sc2c1 -2.24%
CCC(C)(C)NC(=O)CN(C(=O)CCC(=O)Nc1cc(C)ccn1)c1ccc2c(c1)OCCO2 0.138%
Cc1ccc2c(C)c(C(=O)N(C)CCC3CCCCO3)oc2c1C (stereo not given) 4.71%
COc1ccc(Cc2nnc(NC(=O)c3ccc(OC)cc3OC)s2)cc1 -12.4%
COc1ccccc1-n1c(-c2cc(-c3ccco3)[nH]n2)n[nH]c1=S 3.67%
CCCCNC(=O)C1(c2ccc(OC)cc2)CCOCC1 4.45%
COC(=O)[C@@]12CCCN1[C@H](c1ccc(-c3ccc(F)cc3)c(OC)c1)[C@H]1C(=O)N(C)C(=O)[C@H]12 0.984%
CCOC(=O)c1cc2cc3ccccc3cc2oc1=O 8.56%
CC[n+]1cc(C)ccc1/C=C/c1ccc(N(C)C)cc1 9.22%
O=C1[C@@H]2C(c3cccnc3)=NO[C@@H]2C(=O)N1c1ccc(Cl)cc1Cl 3.23%
COc1ccc(-c2cn3ccsc3n2)cc1 16.7%
CCn1c(SC(C)C(=O)Nc2ccc(N3CCOCC3)cc2)nnc1-c1ccco1 (stereo not given) -6.89%
CN(C)c1nc(=Nc2cccc(Cl)c2)ss1 -3.66%
Cc1c(C(=O)NCCN2CCOCC2)sc2nc(-c3ccc(F)cc3)cn12 10.4%
COc1ccc(C(=O)OCC(=O)NC(=O)CCSc2ccccc2)cc1 -1.32%
COc1ccc(NC(=O)c2cc(-c3ccc(C)cc3)on2)cc1 7.98%
Cc1csc(Nc2ccc(Cl)cc2)[n+]1-c1ccc(Cl)cc1 -1.67%
N#Cc1c(N)nc2c3c(sc(=N)c2c1N)NC(=O)CC3c1ccccc1Cl (stereo not given) -3.78%
COc1ccc(C(=O)NC2CC2)cc1OC1CCN(C/C=C/c2ccccc2)CC1 -4.81%
Cc1c(Cl)cccc1NC(=S)NCC(O)c1ccccc1 (stereo not given) 3.98%
Cc1nn(CC(=O)NCC2CCCO2)c(=O)c2cc3ccccc3n12 (stereo not given) -4.75%
O=C(COC(=O)c1ccc[nH]c1=O)Nc1ccc2c(c1)OC(F)(F)O2 5.92%
COc1ccc(-c2nc(N)sc2C2(O)C(=O)Nc3c(Br)cc(F)cc32)cc1OC (stereo not given) 7.83%
CC(=O)N/C(=C\c1ccccc1)C(=O)OC(C)C(=O)N(C)c1ccccc1 (stereo not given) -1.59%
COc1ccc(-n2cc(-c3ccccc3)c3c(=S)nc[nH]c32)cc1 5.15%
Cc1cc(C)cc(OCC(=O)O/N=C(\N)Cc2ccc([N+](=O)[O-])cc2)c1 1.64%
CC(=O)Nc1ccc(C(=O)/C=C/c2ccc[nH]2)cc1 -21.1%
C/C(=N\Nc1nncc2ccccc12)c1ccc(Cl)c([N+](=O)[O-])c1 -6.62%
CC1CCCCN1S(=O)(=O)c1ccc(C(=O)Nc2nnc(-c3cccs3)o2)cc1 (stereo not given) -0.561%
COc1ccc(CCN2C(=O)N(c3ccc(OC)cc3)C(=O)C2CC(=O)Nc2ccc(OC)cc2)cc1 (stereo not given) -2.02%
CCOC(=O)C1C(c2ccc(Cl)cc2)NC(=S)NC1(O)C(F)(F)F (stereo not given) -3.31%
CC1(c2ccc(Cl)cc2Cl)NC(=O)N(CC(=O)Nc2cccnc2Cl)C1=O (stereo not given) -2.12%
COc1ccc(C(=O)Nc2cccc(NC(=O)c3ccc(OC)cc3OC)n2)c(OC)c1 10.1%
Cc1sc2ncn(CC(=O)NCCCC(=O)N(C)Cc3ccccc3)c(=O)c2c1C 10.8%
CCN1C(=NCc2ccc(OC)cc2)N[C@@H](CCc2ccccc2)[C@H](C(=O)NCc2ccc(OC)cc2)[C@H]1C 9.74%
Cc1ccc(N=Cc2c(O)n(-c3nccs3)c(=O)c3ccccc23)c(C)c1 -7.35%
CCc1ccc(-c2nc(SCC(=O)NC3CCCC3)n[nH]2)cc1 -5.4%
COc1cc(SC)ccc1C(=O)Nc1cc(C)ccn1 5.66%
COc1cc2c(cc1OC)CN(CC(=O)Nc1ccc(F)cc1)CC2 7.57%
Cc1cccc(Cn2c(N3CCN(c4ccccc4)CC3)nc3c2c(=O)n(C)c(=O)n3C)c1 1.96%
O=C(Cc1cccs1)Nc1nnc(SCc2ccc(F)cc2)s1 -6.18%
COc1ccc(C2=NS(=O)(=O)N(C)C(C(=O)N(C)Cc3ccccc3)=C2)cc1 0.338%
O=C(Oc1ccc(Br)cc1)c1cccnc1 3.93%
CCOc1ccc(S(=O)(=O)Nc2cccc(C(=O)NCC3(N4CCCCC4)CCCCC3)c2)cc1 5.48%
C=C(C)COc1ccc(-c2ncncc2-c2ccc(OC)cc2)c(O)c1 3.43%
CC(CCc1ccc(O)cc1)NCc1ccc(Cl)cc1Cl (stereo not given) 1.67%
O=S(=O)(Nc1ncccn1)c1ccc(NS(=O)(=O)c2cccc(Cl)c2Cl)cc1 1.24%

Source: PubChem BioAssay AID1663 (Broad Institute, 2009)
